# Compounds without any hit were thinned out: in the full panel of roughly 79,000, 15% have a hit. A number with no mark means an inactive call. Activity calls are given as the source filed them. Rule as the data show it: active = growth inhibition above about 70%; inactive = the rest.
# Key:
# [1] = NCI Yeast Anticancer Drug Screen. Data for the rad52 strain (AID 147);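 also: 0% = growth of vehicle-treated control cultures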; details: S. cerevisiae rad52 mutant growth inhibition, stronger effect = higher value
# Outline: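 Here a repair-compromised yeast strain receives each compound; its growth is then quantified and normalised to vehicle-only controls.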
# [2] = NCI Yeast Anticancer Drug Screen. Data for the wt1 strain (AID 149);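 also: 0% = growth of vehicle-treated wt1 cultures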; details: S. cerevisiae wt1 strain (SPY 50644) growth inhibition, stronger effect = higher value
# Outline: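 Each compound is tested on wt1 yeast and the loss of growth versus vehicle gives the inhibition value.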
# [3] = NCI Yeast Anticancer Drug Screen. Data for the rad50EPP+ strain (AID 151);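 also: 0% = growth of vehicle-treated control cultures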; details: S. cerevisiae rad50 mutant strain, stronger effect = higher value
# Outline: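 Read-out is yeast growth inhibition relative to vehicle; cells used were the rad50EPP+ strain.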
# [4] = NCI Yeast Anticancer Drug Screen. Data for the mgt1 strain (AID 153); details: S. cerevisiae mgt1 mutant growth inhibition, stronger effect = higher value
# Outline: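 Measured: inhibition of mgt1 yeast growth by compound, normalized to vehicle-treated cultures.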
# [5] = NCI Yeast Anticancer Drug Screen. Data for the rad50 strain (AID 155);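 also: 0% = growth of vehicle-only cultures of the same strain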; details: S. cerevisiae rad50 strain growth inhibition, stronger effect = higher value
# Outline: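 Vehicle-treated cultures provide the reference for the growth inhibition reported for compound-exposed, repair-deficient yeast.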
# [6] = NCI Yeast Anticancer Drug Screen. Data for the mec2-1 strain (AID 157); details: S. cerevisiae mec2-1 strain, stronger effect = higher value
# Outline: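 Using mec2-1 yeast: add compound, measure growth, express inhibition versus vehicle-treated cultures.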
# [7] = NCI Yeast Anticancer Drug Screen. Data for the rad14 strain (AID 159);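 also: 0% = growth of vehicle-treated control cultures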; details: S. cerevisiae rad14 strain growth inhibition, stronger effect = higher value
# Outline: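 Inhibition of growth is reported for a repair-deficient yeast mutant following compound treatment, calculated relative to cultures that received vehicle.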
# [8] = NCI Yeast Anticancer Drug Screen. Data for the sgs1 mgt1 strain (AID 161);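 also: 0% = growth of cultures given vehicle only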; details: S. cerevisiae sgs1 mgt1 strain, stronger effect = higher value
# Outline: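 Growth of a repair-deficient yeast mutant was monitored after compound treatment and expressed as inhibition relative to vehicle-treated cultures.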
# [9] = NCI Yeast Anticancer Drug Screen. Data for the CLN2oe strain (AID 163);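 also: 0% = growth of vehicle-only control cultures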; details: S. cerevisiae CLN2oe strain, stronger effect = higher value
# Outline: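 Whole-cell yeast growth assay. A strain engineered for altered cell-cycle control received compound, and inhibition relative to vehicle-treated cultures was recorded.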
# [10] = NCI Yeast Anticancer Drug Screen. Data for the cln2 rad14 strain (AID 165);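 also: 0% = growth equal to vehicle treated cultures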; details: S. cerevisiae cln2 rad14 strain, stronger effect = higher value
# Outline: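 Yeast strain cln2 rad14, bearing defects in cell cycle control and DNA repair, serves as the test system; values reflect growth inhibition compared with vehicle.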
# [11] = NCI Yeast Anticancer Drug Screen. Data for the bub3 strain (AID 167); details: S. cerevisiae bub3 mutant strain, stronger effect = higher value
# Outline: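 Mutant yeast screening strain plus compound; vehicle-treated cultures serve as the 0% inhibition reference.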
# [12] = NCI Yeast Anticancer Drug Screen. Data for the wt2 strain (AID 169); details: S. cerevisiae wt2 strain growth inhibition, stronger effect = higher value
# Outline: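 Treated yeast vs. vehicle-treated yeast: growth inhibition determined.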
# [13] = NCI Yeast Anticancer Drug Screen. Data for the mlh1 strain (AID 171);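 also: 0% = growth of vehicle-treated control cultures of the same strain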; details: S. cerevisiae mlh1 strain growth inhibition, stronger effect = higher value
# Outline: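 A yeast strain with a defined genetic lesion serves as the test organism. Cultures receive compound or vehicle, and growth is measured.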
# [14] = NCI Yeast Anticancer Drug Screen. Data for the sgs1 strain (AID 173);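 also: 0% = growth of vehicle-only control cultures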; details: S. cerevisiae sgs1 mutant, stronger effect = higher value
# Outline: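 A genetically defined yeast mutant is incubated with the test compound, and its growth is compared to that of the same strain given vehicle.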
# [15] = NCI Yeast Anticancer Drug Screen. Data for the mlh1 rad18 strain (AID 175); details: S. cerevisiae mlh1 rad18 strain growth inhibition, stronger effect = higher value
# Outline: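 Steps: expose repair-defective yeast to compound; measure growth; express inhibition against vehicle-treated controls.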
# [16] = NCI Yeast Anticancer Drug Screen. Data for the rad18 strain (AID 177); details: S. cerevisiae rad18 mutant growth inhibition, stronger effect = higher value
# Outline: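 Measured value is growth inhibition of a yeast strain bearing a DNA repair alteration, referenced to vehicle-treated cells.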
# [17] = at 5.0 µM (retest, dose inferred, filed as 0.5)
# [18] = at 50.0 µM (retest, dose inferred, filed as 5.0)
smiles,measurement,setting,value
CCCc1cc(C(=O)OCC)cc(CCC)c1O,growth inhibition,[1]; at 1.2 µM,-2%
same,growth inhibition,[1]; at 3.7 µM,-8%
same,growth inhibition,[1]; at 11.0 µM,-9%
same,growth inhibition,[1]; at 33.0 µM,-11%
same,growth inhibition,[1]; at 100.0 µM,97% (active)
same,growth inhibition,[2]; at 1.2 µM,-1%
same,growth inhibition,[2]; at 3.7 µM,-5%
same,growth inhibition,[2]; at 11.0 µM,-9%
same,growth inhibition,[2]; at 33.0 µM,-13%
same,growth inhibition,[2]; at 100.0 µM,93% (active)
same,growth inhibition,[3]; at 1.2 µM,-2%
same,growth inhibition,[3]; at 3.7 µM,3%
same,growth inhibition,[3]; at 11.0 µM,14%
same,growth inhibition,[3]; at 33.0 µM,21%
same,growth inhibition,[3]; at 100.0 µM,25%
same,growth inhibition,[4]; at 1.2 µM,-3%
same,growth inhibition,[4]; at 3.7 µM,-4%
same,growth inhibition,[4]; at 11.0 µM,-9%
same,growth inhibition,[4]; at 33.0 µM,-12%
same,growth inhibition,[4]; at 100.0 µM,97% (active)
same,growth inhibition,[5]; at 1.2 µM,-8%
same,growth inhibition,[5]; at 3.7 µM,-49%
same,growth inhibition,[5]; [17],5%
same,growth inhibition,[5]; at 11.0 µM,16%
same,growth inhibition,[5]; at 33.0 µM,0%
same,growth inhibition,[5]; [18],3%
same,growth inhibition,[5]; at 50.0 µM,93.1% (active)
same,growth inhibition,[5]; at 100.0 µM,98% (active)
same,growth inhibition,[6]; at 1.2 µM,-4%
same,growth inhibition,[6]; at 3.7 µM,-5%
same,growth inhibition,[6]; [17],-47%
same,growth inhibition,[6]; at 11.0 µM,-13%
same,growth inhibition,[6]; at 33.0 µM,-12%
same,growth inhibition,[6]; [18],8%
same,growth inhibition,[6]; at 50.0 µM,96.1% (active)
same,growth inhibition,[6]; at 100.0 µM,95% (active)
same,growth inhibition,[7]; at 1.2 µM,-1%
same,growth inhibition,[7]; at 3.7 µM,-2%
same,growth inhibition,[7]; at 11.0 µM,-11%
same,growth inhibition,[7]; at 33.0 µM,-8%
same,growth inhibition,[7]; at 100.0 µM,96% (active)
same,growth inhibition,[8]; [17],1%
same,growth inhibition,[8]; [18],27%
same,growth inhibition,[8]; at 50.0 µM,79.3% (active)
same,growth inhibition,[9]; at 1.2 µM,-1%
same,growth inhibition,[9]; at 3.7 µM,-6%
same,growth inhibition,[9]; at 11.0 µM,-9%
same,growth inhibition,[9]; at 33.0 µM,-30%
same,growth inhibition,[9]; at 100.0 µM,96% (active)
same,growth inhibition,[10]; [17],2%
same,growth inhibition,[10]; [18],-29%
same,growth inhibition,[10]; at 50.0 µM,93.8% (active)
same,growth inhibition,[11]; at 1.2 µM,0%
same,growth inhibition,[11]; at 3.7 µM,10%
same,growth inhibition,[11]; [17],31%
same,growth inhibition,[11]; at 11.0 µM,39%
same,growth inhibition,[11]; at 33.0 µM,63%
same,growth inhibition,[11]; [18],77% (active)
same,growth inhibition,[11]; at 50.0 µM,96.7% (active)
same,growth inhibition,[11]; at 100.0 µM,97% (active)
same,growth inhibition,[12]; at 1.2 µM,-1%
same,growth inhibition,[12]; at 3.7 µM,4%
same,growth inhibition,[12]; at 11.0 µM,-7%
same,growth inhibition,[12]; at 33.0 µM,-3%
same,growth inhibition,[12]; at 100.0 µM,94% (active)
same,growth inhibition,[13]; at 1.2 µM,-4%
same,growth inhibition,[13]; at 3.7 µM,-4%
same,growth inhibition,[13]; at 11.0 µM,-8%
same,growth inhibition,[13]; at 33.0 µM,-8%
same,growth inhibition,[13]; at 100.0 µM,98% (active)
same,growth inhibition,[14]; at 1.2 µM,-2%
same,growth inhibition,[14]; at 3.7 µM,-2%
same,growth inhibition,[14]; at 11.0 µM,-3%
same,growth inhibition,[14]; at 33.0 µM,18%
same,growth inhibition,[14]; at 100.0 µM,95% (active)
same,growth inhibition,[15]; [17],2%
same,growth inhibition,[15]; [18],7%
same,growth inhibition,[15]; at 50.0 µM,93.5% (active)
same,growth inhibition,[16]; at 1.2 µM,-6%
same,growth inhibition,[16]; at 3.7 µM,0%
same,growth inhibition,[16]; at 11.0 µM,-5%
same,growth inhibition,[16]; at 33.0 µM,-1%
same,growth inhibition,[16]; at 100.0 µM,98% (active)

# From PubChem BioAssay (NCI)
